Data on 13 compounds can be found in PubChem BioAssay (NCATS).

Molecules are shown by their SMILES. Results filed as inconclusive are left out. Activity calls are given as the source filed them. Calls follow the shape of the dose curve; as a rule, active = well fitted cell-killing curve with a large enough effect; inconclusive = small, poorly fitted or top-dose-only effect, or effect the other way; inactive = no such curve, though single readings can be large or run the other way.
Potency is read from the fitted curve at half-maximal effect.

The experiment in a line: Quantitative High-Throughput drug screen in 47 multiple myeloma cell lines against the NCATS MIPE library collection: H1112_PLB cell viability assay (AID 1918967; also: nearly all actives have a fitted effect of over 30% in size). Particulars: H1112 myeloma cells viability, ATP luminescence, 48 h; series mostly up to 45.8 µM. The method in brief: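 Inhibition of cell viability is measured here. Each line was plated at 500 cells per well, treated with MIPE 4.0 drugs, kept 48 hours at 37C, then assayed for ATP content by CellTiter-Glo luminescence.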
Take `O=C(CCCCCCC(=O)Nc1ccc([C@H]2O[C@@H](CSc3nc(-c4ccccc4)c(-c4ccccc4)o3)C[C@@H](c3ccc(CO)cc3)O2)cc1)NO`: the Potency is 13.2 µM (active).
To `COc1ccc(OC)c(-c2nnc3ccc(-c4ccc(OC)c(O[C@@H]5CCOC5)c4)nn23)c1` belongs 13.2 µM (active); to `COc1cc(C(C)C)c2c(c1)S(=O)(=O)N(COc1cc(=O)n3cccc(OCCN4CCCCC4)c3n1)C2=O`, 14.8 µM (active).
In the case of `C[C@@H](Oc1cc(-c2cnn(C3CCNCC3)c2)cnc1N)c1c(Cl)ccc(F)c1Cl`, the Potency was 11.8 µM (active).
For `CCN1CCN(CC(=O)Nc2ccc(-c3cccc4c(=O)cc(N5CCOCC5)oc34)c3sc4ccccc4c23)CC1` the value was 6.62 µM (active); for `OCc1ccc(-c2ccc(-c3ccc(CO)s3)o2)s1`, 16.6 µM (active).
For `O=C(c1ccc(Nc2nccc(-c3cc4ccccc4s3)n2)cc1)N1CCC(N2CCCC2)CC1` the value was 7.43 µM (active); for `O=C(Nc1cn[nH]c1-c1nc2ccc(CN3CCOCC3)cc2[nH]1)NC1CC1`, 3.32 µM (active); for `CC(C)c1ccc(Cn2ccc3c4c(N)nc(NC5CC5)nc4ccc32)cc1`, 9.35 µM (active).
For `Cc1cn(-c2cc(NC(=O)c3ccc(C)c(Nc4nccc(-c5cccnc5)n4)c3)cc(C(F)(F)F)c2)cn1` the value was “inactive”.
As for `COc1cc2c(cc1-c1c(C)noc1C)ncc1[nH]c(=O)n([C@H](C)c3ccccn3)c12`, the Potency was 20.9 µM (active).
For `OCCCNc1cc(-c2ccnc(Nc3cccc(Cl)c3)n2)ccn1` the value was 0.059 µM (active); for `CC(C)(C)OC(=O)Nc1ccc(-c2cc(C(=O)NCCCCCCC(=O)NO)no2)cc1`, 3.72 µM (active).
